p53null 39C tox = selectivity test: cytotoxicity in p53 null cells, nonpermissive temperature. H1299 p53-null (neo) cells, 39C, ATPlite viability, 24 h. Potency, µM (titrated, usually from 46.1 µM), for inactives: at the highest dose activity, negative = cell killing, hits mostly cytotoxic. hit rate 0.97% among 55,000;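 also: potency is read from the fitted curve at half-maximal effect; 0% = DMSO only and -100% = full killing by 100 µM tamoxifen; nearly all actives have a fitted effect of over 50% in size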
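Concentration-response (up to 46 uM) was run for 24 h at the nonpermissive 39C on H1299-p53A138V or H1299-neo cells. ATP content was measured with ATPlite luminescence. AC50 values were Hill-modeled after normalizing between DMSO and 100 uM tamoxifen killing.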
GPR32 ag = agonists of human resolvin D1 receptor DRV1 (GPR32). CHO-K1 GPR32 beta-arrestin PathHunter luminescence, 90 min; zero percent set by DMSO-only wells. activation, % at 76.9 µM. hit rate 2.5% among 48,000. AID 1346428;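 active = activation of at least 60% and not above a set upper limit, about 1 call in 100 departs from these limits; inconclusive = activation of 40% to 60%, or above that upper limit; inactive = activation under 40%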; also: 0% is about no effect
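GPR32 activation in stably transfected CHO-K1 cells, detected as beta-arrestin recruitment by enzyme-fragment complementation. Compound exposure: 90 min, 37 °C.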
p53null 32C kill = p53 null cell cytotoxicity, permissive temperature | Potency, µM (titrated, usually from 46.1 µM), inactives show top-dose activity change, negative = cytotoxicity, most hits filed as cytotoxic | H1299-neo p53 null cells, ATP luminescence, 24 h, 32C | AID 903 | hit rate 0.62% among 55,000;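 also: potency is read from the fitted curve at half-maximal effect; 0% = DMSO only and -100% = full killing by 100 µM tamoxifen; nearly all actives have a fitted effect of over 55% in size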
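H1299-neo, 600 cells/well; overnight 37C; cpd up to 46 uM, 24 h at 32C; ATPlite luminescence after 20 min RT; normalized to DMSO (0%) and tamoxifen 100 uM (100% kill); Hill-fit AC50.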
FH mod = Identification of activators of human fumarate hydratase by quantitative high-throughput screening | AID 1347055, 2019 | FH coupled MDH/diaphorase resazurin fluorescence, 15 min | Potency, µM (highest dose often 79.9 µM), for the others: at the top dose activity change, negative = inhibition, hits mostly inhibitors | hit rate 0.22% among 54,000; also: potency is read from the fitted curve at half-maximal effect; % is scaled to controls: 0 for no effect and ±100 for the full control effect; the screen sought activators but most active calls are inhibition curves; nearly all actives have a fitted effect of over 45% in size
Target sequence (P07954 whole entry, looked up): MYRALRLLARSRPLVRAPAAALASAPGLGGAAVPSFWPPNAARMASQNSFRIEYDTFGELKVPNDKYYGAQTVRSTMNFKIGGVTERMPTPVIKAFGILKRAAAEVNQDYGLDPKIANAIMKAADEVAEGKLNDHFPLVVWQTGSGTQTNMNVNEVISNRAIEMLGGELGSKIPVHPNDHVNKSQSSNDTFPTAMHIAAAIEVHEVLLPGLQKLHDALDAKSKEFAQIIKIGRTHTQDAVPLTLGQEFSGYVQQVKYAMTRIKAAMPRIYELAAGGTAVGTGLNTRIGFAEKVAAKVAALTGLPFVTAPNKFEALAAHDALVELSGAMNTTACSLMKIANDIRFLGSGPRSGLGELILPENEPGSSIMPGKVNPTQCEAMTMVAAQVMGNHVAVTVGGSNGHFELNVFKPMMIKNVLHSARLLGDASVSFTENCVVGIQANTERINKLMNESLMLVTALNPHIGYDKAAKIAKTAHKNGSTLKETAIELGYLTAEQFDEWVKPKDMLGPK
Numbers without * were called inactive; ? = inconclusive; . = not tested or not shown; [ ] = dose if it differs, or a comment. This is a sample that favours compounds with a hit; in the whole collection about 2.9% have one here. Unless noted, calls follow the shape of the dose curve; as a rule, active = well fitted curve in the direction sought with a large enough effect; inconclusive = small, poorly fitted or top-dose-only effect, or another doubt; inactive = no such curve, though single readings can be large; an effect the other way counts as inactive or inconclusive.

SMILES | p53null 39C tox | GPR32 ag | p53null 32C kill | FH mod
COc1cc(C2c3c(-c4ccc(C)cc4)n[nH]c3C(=O)N2c2ccc(F)cc2)ccc1O (stereo unspecified) | 41% | 104* | -5% | ?
O=C1CC2(CCCC2)CC(=O)N1 | . | 65* | . | -3%[53.3 µM]
CC(C)OCCCNc1ncnc2sc3c(c12)CCCC3 | -8% | 104* | -3% | -5%
Cc1cc(C)cc(NS(=O)(=O)c2ccc3[nH]cc(C(=O)NCc4ccco4)c(=O)c3c2)c1 | ? | 99* | ? | -12%
Cc1coc2c1CC1OC1(C)CCC1OC1(C)C2 (stereo unspecified) | . | . | . | -1%
CCOc1ccc(-c2oc3cc(Cl)ccc3c(=O)c2O)cc1OC | 16µM* | -1 | ? | 5%
COc1ccc(CCNc2oc(COc3ccc(Cl)cc3)nc2C#N)cc1OC | ? | 38 | ? | ?
CN(C)CCNC(=O)C1CCN(Cc2cc3ccccc3n2Cc2ccccc2)CC1 | -2% | 64* | 1% | -4%
Cc1oc(-c2ccc(Cl)cc2)nc1CSc1nc2ncccc2[nH]1 | 10% | -2 | 1% | 1%
CCOc1ccc(C(=O)Nc2ccc3c(c2)OCCO3)cc1Br | 13µM* | 16 | ? | -3%
O=C(NCCc1ccccc1)C(=O)NCC(c1cccnc1)N1CCN(c2ccc(F)cc2)CC1 (stereo unspecified) | 11µM* | 8 | -4% | -2%
CCOc1ccc(Nc2oc(-c3ccc(COc4ccc(C)cc4)o3)nc2C#N)cc1 | -12% | 67* | -21% | -2%
O=c1cc2nc(-c3ccccc3F)nc(SCc3ccc(Br)cc3)n2[nH]1 | 33% | 108* | 0% | ?
Cc1ccc(-c2nnc(NC(=O)c3ccc4c(c3)OCCO4)o2)c(C)c1 | 25µM* | -6 | -15% | 24%
Cc1nc2nncn2c(NCc2ccc(F)cc2)c1C | -1% | 44 | -1% | -1%
CC1=CC(=O)C2(OC3OC(C)C(O)C(OC(=O)/C=C/c4ccccc4)C3O)C=COC(OC3OC(CO)C(O)C(O)C3O)C12 (stereo unspecified) | . | . | . | 0%[20.6 µM]
CCOc1ccc(-c2nc(-c3cccc4c3CCC4NCCO)no2)cc1OCC (stereo unspecified) | . | . | . | 3%
COc1cccc(NC(=O)CSc2nccn2Cc2ccc3c(c2)OCO3)c1 | -10% | 75* | -6% | -8%
CC(C)(C)c1ccc(C(=O)Nc2ccc(OCc3cc(=O)n4ccsc4n3)cc2)cc1 | -15% | 87* | ? | -1%
Cc1ccccc1OCC(O)Cn1c(=N)n(CCN2CCCCC2)c2ccccc21 (stereo unspecified) | 20µM* | 20 | -4% | 0%
COc1ccccc1-c1nnc(SCC(=O)c2ccc(Cl)cc2)n1-c1ccccc1 | 30% | 80* | 17% | ?
CCc1ccccc1N(CC)C(=O)c1cc2c(s1)-c1ccccc1OC2 | 8% | 5 | 4% | -13%
CCCCCn1c(=O)[nH]c2cc(C(=O)N3CCN(c4cccc(OC)c4)CC3)ccc2c1=O | -4% | 36 | -1% | -4%
CCOc1cccc(C2CC(=O)Nc3cc4c(cc32)OCCO4)c1 (stereo unspecified) | 7% | -6 | 27% | -9%
O=C1c2ccccc2C(=O)C1c1ccnc2ccccc12 | 16µM* | . | ? | .
SMILES | p53null 39C tox | GPR32 ag | p53null 32C kill | FH mod
COc1cc2c(cc1OC)/C(=C/c1ccc(O)cc1)C(=O)N2 | . | . | . | 0%
Cc1ccc(CN2C(=O)C(=O)c3cc(Br)cc(C)c32)cc1 | 11µM* | -53 | ? | -17%
Cc1c(Cl)ccc2sc(N3CCN(C(=O)c4ccco4)CC3)nc12 | 32% | 85* | 0% | -19%
Cc1cccn2c(=O)cc(COc3cccc(NC(=O)c4ccccc4F)c3)nc12 | 7.9µM* | -14 | -12% | -14%
Cc1ccc(CNC(=O)c2ccc(NC(=O)c3nsc4ccccc34)cc2)cc1 | -23% | -9 | -14% | 3%
Cc1cc2[nH]c(=O)c(=O)[nH]c2cc1S(=O)(=O)N1CCN(c2ccccc2)CC1 | 6% | 95* | 4% | ?
CC(=O)OC[C@]1(O)[C@H]2[C@H](OC(=O)CC(C)C)OC=C(CO[C@@H]3O[C@H](CO)[C@@H](O)[C@H](O)[C@H]3O)[C@H]2C[C@@H]1O | . | . | . | -1%[53.3 µM]
O=C(NCCCN1CCN(c2cccc(Cl)c2)CC1)c1cnn(-c2ccc(F)cc2)c1-n1cccc1 | 22µM* | ? | 13% | ?
Fc1ccc(Cc2cn3cc(-c4ccccc4)nc3s2)cc1 | 2µM* | 32 | 4.5µM* | -2%
CCCOCc1cc(CN2CCN(c3cccc(Cl)c3)CC2)c(O)c2ncccc12 | 0.32µM* | -7 | -24% | ?
COc1ccc(C(=O)Nc2cc(OC)nc(OC)n2)cc1 | 13µM* | . | 11µM* | .
Cc1ccc(NC(=O)c2nc(S(=O)(=O)Cc3ccc(F)cc3)ncc2Cl)cc1C | ? | -27 | 20µM* | -3%
COc1ccc(Nc2oc(-c3ccc(COc4ccc(OC)cc4)o3)nc2C#N)cc1 | -7% | 71* | -12% | 3%
Cc1cc(-c2nc3ncccc3o2)ccc1N | ? | . | 11µM* | .
CC(=O)Nc1ccc(NC(=O)c2cc(-c3ccc4c(c3)OCCO4)on2)cc1 | ? | -5 | ? | 7%
CC1(C)C=Cc2c(ccc3c2[N+]([O-])=C2C3(O)CC34NC(=O)C5(CCCN5C3=O)CC4C2(C)C)O1 (stereo unspecified) | . | . | . | 3%[53.3 µM]
CCc1ccccc1N(CC)C(=O)c1cc2c(s1)-c1ccccc1SC2 | 13µM* | 11 | -1% | ?
Clc1ccc(-c2noc3ncnc(NC4CCCCC4)c23)cc1 | 1% | 29 | -4% | -17%
O=C(CCCCn1c(=O)[nH]c2ccsc2c1=O)N1CCN(c2cccc(C(F)(F)F)c2)CC1 | 3% | 74* | 21% | ?
Nc1nc(Cl)nc2c1ncn2[C@@H]1O[C@H](CO)C(O)[C@H]1O (stereo partly specified) | . | . | . | -7%[53.3 µM]
O=C1OC(C(=O)Nc2ccc(Cl)c(C(F)(F)F)c2)Cc2ccccc21 (stereo unspecified) | -17% | 80* | -1% | .
Cc1ccc2c(=O)cc(C(=O)Nc3ccc(S(=O)(=O)Nc4ncccn4)cc3)oc2c1C | -3% | 67* | -1% | -16%
CCn1c(=O)n([C@H]2CCCN(c3nccc(-c4cc5ccccc5o4)n3)C2)c2ccccc21 | . | . | . | 1%
COc1ccccc1CNC(=O)Cn1c(-c2cccs2)cc2cc(F)ccc21 | -16% | 103* | -3% | -10%
Cc1cc(Nc2cccc(O)c2)c2cccc(Br)c2n1 | -12% | 119* | -9% | -6%
